In the library only some 1.8% were active in any assay of this set; here they are far more common.
MsrA inh = inhibitors of bovine MsrA; 0.75% of 360,000 active; purified bovine MsrA, absorbance read-out; inhibition, % at 15.5 µM; AID 651718; in the data active = inhibition above about 4.5%
GC-A act = GC-A (human) enzyme activation. activation, % at 10 µM. AID 1671463. HEK293 GC-A cells, cGMP TR-FRET, EC30 ANP; 0% at EC30 ANP, 100% saturating ANP. 0.14% of 370,000 active; in the data active = activation above about 40%
HTR2A ag = activates the mouse 5-HT2A serotonin receptor; activation, % at 7.6 µM; CHO-K1 mHTR2A beta-arrestin complementation, luminescence; percent of 30 µM serotonin response; P35363; 0.66% of 360,000 active;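 active = activation above a run cutoff, the mean activation of all tested compounds plus 3 SD, cut at about 14% in these data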
GC-B act = GC-B (human) receptor activation | P20594 | HEK293-GC-B cells, CNP EC30, cGMP TR-FRET; 0% at EC30 CNP, 100% saturating CNP | activation, % at 10 µM | 0.11% of 370,000 active | AID 1920062;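 active = activation at 10 µM reaching about 35% in either raw or pattern-adjusted values, limit read from the data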
Target sequence (P20594 whole entry, looked up): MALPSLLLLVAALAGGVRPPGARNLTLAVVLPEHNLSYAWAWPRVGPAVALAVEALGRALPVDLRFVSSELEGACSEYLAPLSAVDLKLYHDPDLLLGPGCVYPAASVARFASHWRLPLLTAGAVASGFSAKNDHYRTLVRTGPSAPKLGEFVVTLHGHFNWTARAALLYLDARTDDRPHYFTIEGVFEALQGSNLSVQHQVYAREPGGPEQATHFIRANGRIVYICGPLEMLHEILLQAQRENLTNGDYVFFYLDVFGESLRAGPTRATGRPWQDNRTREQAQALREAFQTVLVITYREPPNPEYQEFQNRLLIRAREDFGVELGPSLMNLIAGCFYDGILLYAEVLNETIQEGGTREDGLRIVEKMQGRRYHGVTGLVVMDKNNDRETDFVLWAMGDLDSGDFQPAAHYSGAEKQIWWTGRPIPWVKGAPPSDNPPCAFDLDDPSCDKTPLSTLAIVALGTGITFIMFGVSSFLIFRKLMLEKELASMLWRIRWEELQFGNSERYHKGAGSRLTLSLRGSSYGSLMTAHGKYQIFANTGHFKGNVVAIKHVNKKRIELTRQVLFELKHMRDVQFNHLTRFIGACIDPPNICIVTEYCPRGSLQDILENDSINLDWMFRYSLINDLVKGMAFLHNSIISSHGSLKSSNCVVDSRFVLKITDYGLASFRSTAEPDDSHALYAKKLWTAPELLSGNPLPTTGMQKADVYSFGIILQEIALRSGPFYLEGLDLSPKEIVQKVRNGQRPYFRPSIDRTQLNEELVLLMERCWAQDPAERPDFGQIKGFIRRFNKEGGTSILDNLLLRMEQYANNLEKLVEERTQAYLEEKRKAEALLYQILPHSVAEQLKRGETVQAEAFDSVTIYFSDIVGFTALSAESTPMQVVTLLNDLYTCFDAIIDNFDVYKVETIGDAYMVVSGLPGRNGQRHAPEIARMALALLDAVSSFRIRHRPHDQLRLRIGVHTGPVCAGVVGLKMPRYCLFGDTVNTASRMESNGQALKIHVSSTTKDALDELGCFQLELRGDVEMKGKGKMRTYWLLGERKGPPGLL
MsrA act = activates bovine MsrA enzyme | purified bovine MsrA, absorbance read-out | activation, % at 10.6 µM | 0.3% of 360,000 active | AID 602163; in the data active = activation above about 7.5%
MOR ag counter = activates human mu opioid receptor in HTR2A counterscreen; shares compounds with HTR2A ag; U2OS OPRM1 beta-arrestin PathHunter, luminescence; DMSO 0%, DAMGO 9.3 µM 100%; activation, % at 9.3 µM; 5.3% of 2,300 active; AID 624380;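 active = mean activation above the mean of DMSO-only wells plus 3 SD, cut at about 0.5% in these data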
HTR2A ag conf = mouse HTR2A agonism confirmed | activation, % at 7.6 µM | shares compounds with HTR2A ag | 19% of 2,300 active | AID 624381 | CHO-K1 PathHunter beta-arrestin recruitment, luminescence; DMSO 0%, 30 µM serotonin 100%;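 active = mean activation across triplicates above the hit threshold derived in the original primary screen, cut at about 15% in these data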
Large screens that a line does not name were inactive (follow-up assays come after a bar, where shown); ! = a repeat was not active.

Cc1nn(C)cc1/C=C/C(=O)c1ccccc1	none
CCCCCCn1cc(CN2CC(N3CCCCC3)CS2(=O)=O)nn1 (stereo not given)	HTR2A ag 15.6 | MOR ag counter inactive | HTR2A ag conf inactive
COc1ccccc1Nc1nc(NCCO)nc(N2CCCC2)n1	none
Nc1nc(N2CCN(Cc3ccccc3)CC2)n[nH]1	HTR2A ag 39.1 | MOR ag counter inactive | HTR2A ag conf 109.9
COc1ccc(CCn2c(C)cc(C(=O)CN3C(=O)C(=O)N(C4CCCC4)C3=O)c2C)cc1OC	none
CC1(C)NC(=S)NC1=S	HTR2A ag 17 | MOR ag counter inactive | HTR2A ag conf inactive
Cc1ccc(C(=O)NC2CCCC2)cc1S(=O)(=O)N1CCCCC1	none
CN1C(=O)c2cc(NC(=O)Nc3ccccc3)ccc2OC[C@H]2O[C@@H](CC(=O)NCC(F)(F)F)CC[C@@H]21	none (no result: MsrA inh, HTR2A ag, MsrA act)
O=C(CSc1nnc(-c2ccccn2)n1-c1ccccc1)c1ccc(F)cc1	none (no result: MsrA inh, HTR2A ag, MsrA act)
CCCCOCCCNC(=O)C[C@H]1C[C@@]2(C(=O)OC)C(=C[C@H](C(C)C)O[C@@H]2C2CC2)N(CCC2=CCCCC2)C1=O	none (no result: MsrA inh, HTR2A ag, MsrA act)
CSc1ccc(N2CCN(CCCNC(=O)Nc3ccccc3F)CC2)cc1	HTR2A ag 17 | MOR ag counter inactive | HTR2A ag conf 39
COc1cc(CNC2CCCC2)cc(Cl)c1OCc1ccc(F)cc1	HTR2A ag 17.9 | MOR ag counter 0.8 | HTR2A ag conf inactive
c1ccc(CC[C@@H]2CC[C@@H](CCc3ccccc3)N2)cc1	none
O=C(CSc1nnc(-c2ccncc2)n1-c1ccccc1)Nc1ccc2c(c1)OCCO2	none (no result: MsrA inh, HTR2A ag, MsrA act)
COCCCNC(=O)C[C@H]1C[C@H](C(=O)N2CCOCC2)[C@@]2(CCC3CCCC3)c3[nH]c4cc(-c5ccco5)ccc4c3CCN2C1=O	HTR2A ag 15.5 | MOR ag counter inactive | HTR2A ag conf inactive
CN1C(=O)c2cc(NC(=O)Nc3ccccc3F)ccc2OC[C@H]2O[C@@H](CC(=O)NCc3ccc(-c4ccccc4)cc3)CC[C@@H]21	none (no result: MsrA inh, HTR2A ag, MsrA act)
CN[C@H]1C[C@H]2c3cc(-c4ccccc4C)ccc3CCN2C[C@H]1[C@H](C)O	none (no result: MsrA inh, HTR2A ag, MsrA act)
C=CCN1CCc2c(cc(O)c(O)c2Cl)C(c2ccccc2)C1 (stereo not given)	HTR2A ag 60 | MOR ag counter inactive | HTR2A ag conf 148
C[C@H](O)CC(=O)O	HTR2A ag 16.0! | MOR ag counter inactive | HTR2A ag conf inactive
Cc1ccc2c(c1)C(c1ccccc1)N(C(=O)c1ccc(Br)o1)CC(=O)N2 (stereo not given)	HTR2A ag 19.2 | MOR ag counter inactive | HTR2A ag conf inactive
CC(C)c1ccc(CN(C(=O)c2cccs2)C2CCS(=O)(=O)C2)cc1 (stereo not given)	HTR2A ag 15 | MOR ag counter inactive | HTR2A ag conf inactive
COc1ccc(-c2csc(C3=C(O)CN(Cc4ccc(Cl)cc4)C3=N)n2)cc1OC	HTR2A ag 53 | MOR ag counter 1.7 | HTR2A ag conf 29
CN1CCN(S(=O)(=O)c2csc(C(N)=O)c2)CC1	none
CC(C(=O)O)C(=O)O	none
CCOc1cccc(CN2CCCC(C(=O)c3cc(Cl)ccc3OC)C2)c1O (stereo not given)	HTR2A ag 23 | MOR ag counter inactive | HTR2A ag conf inactive
O=C(c1ccc(OCc2cn3ccccc3n2)cc1)N1CCN(S(=O)(=O)c2ccccc2F)CC1	HTR2A ag 20 | MOR ag counter inactive | HTR2A ag conf inactive
CC1(C)N=C(N)N=C(N)N1c1cc(Cl)ccc1Cl	HTR2A ag 22.5 | MOR ag counter inactive | HTR2A ag conf inactive
COc1ccc(CNC(=O)c2ccc(C(C)C)cc2)cc1	HTR2A ag 15.4 | MOR ag counter inactive | HTR2A ag conf inactive
CSc1cccc(NS(=O)(=O)c2cn(C)cn2)c1	HTR2A ag 17 | MOR ag counter inactive | HTR2A ag conf inactive
O=S(=O)(c1ccc(Cl)s1)N1CCC(c2nc3ccccc3o2)CC1	none (no result: MsrA inh, HTR2A ag, MsrA act)
Cc1nc(SCC(=O)NC(=O)NCCC(C)C)c2c(-c3cccs3)csc2n1	none
O=C(COC(=O)c1ccccc1NCCO)Nc1ccc(S(=O)(=O)NC2=NCCCCC2)cc1	HTR2A ag 21.7 | MOR ag counter inactive | HTR2A ag conf inactive
CCN(CC)CCCNC(=O)CC1Oc2ccccc2NC1=O (stereo not given)	none (no result: MsrA inh, HTR2A ag, MsrA act)
Cc1ccsc1C(=O)N1CCN(C(=O)c2ccco2)CC1	HTR2A ag 17.3 | MOR ag counter inactive | HTR2A ag conf inactive
O=C(Nc1c(-c2ccc(F)cc2)nc2ncccn12)c1ccccc1	none (no result: MsrA inh, HTR2A ag, MsrA act)
CCN(Cc1cn(CC2CCCCC2)nn1)S(=O)(=O)c1ccccc1Br	none (no result: MsrA inh, HTR2A ag, MsrA act)
COc1cc2c(cc1OC)C(c1ccc(O)cc1)NCC2 (stereo not given)	none
CC1=CC=CN2CC(O)CN=C12 (stereo not given)	HTR2A ag 28 | MOR ag counter inactive | HTR2A ag conf inactive
CCc1ccc(Oc2c(Cl)cnn(-c3ccc(C)cc3)c2=O)cc1	none (no result: MsrA inh, HTR2A ag, MsrA act)
COc1cc(/C=C2/S/C(=N/S(=O)(=O)c3ccccc3)NC2=O)c([N+](=O)[O-])cc1OC	HTR2A ag 18 | MOR ag counter inactive | HTR2A ag conf inactive
COc1ccc(-c2csc(C3=C(O)CN(Cc4ccc(S(N)(=O)=O)cc4)C3=N)n2)cc1OC	none
Cc1cc(C)nc(SCC(=O)c2ccc(F)c(C)c2)n1	HTR2A ag 36 | MOR ag counter inactive | HTR2A ag conf inactive
O=C(Nc1nnc(C2CC2)s1)c1cc(S(=O)(=O)N2CCCCC2)ccc1N1CCOCC1	HTR2A ag 24 | MOR ag counter inactive | HTR2A ag conf inactive
CCCCc1nnc(NC(=O)CSc2nc(=O)cc(N)n2-c2ccccc2)s1	HTR2A ag 16 | MOR ag counter inactive | HTR2A ag conf inactive
O=S(=O)(NC1=NCCCCC1)c1ccc(Cl)cc1Cl	HTR2A ag 14 | MOR ag counter inactive | HTR2A ag conf inactive
